# Data taken from PubChem BioAssay (NCI).
# About 83,000 compounds went through this panel and 20% of them were active in at least one assay; those are over-represented in the sample as a whole.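 Cell lines were cultured in 96-well plates, exposed to a single compound concentration, and assessed for percent growth 48 hours later.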 Values without a mark were called inactive. Activity calls are given as the source filed them. How the source made its calls: active means growth percent below 10; inactive means the rest.
# Legend:
# Assay in all cases: NCI-60 one-dose screen, 48 h (100 = growth as untreated, 0 = no growth, -100 = all killed)
# Conditions in all cases: 10 µM unless noted
# SR leukemia = tested on: SR leukemia
# RPMI-8226 leukemia = tested on: RPMI-8226 leukemia
# OVCAR-8 ovarian = tested on: OVCAR-8 ovarian
# OVCAR-5 ovarian = tested on: OVCAR-5 ovarian
# OVCAR-4 ovarian = tested on: OVCAR-4 ovarian
# SK-OV-3 ovarian = tested on: SK-OV-3 ovarian
# IGROV1 ovarian = tested on: IGROV1 ovarian
# OVCAR-3 ovarian = tested on: OVCAR-3 ovarian
# NCI/ADR-RES ovarian = tested on: NCI/ADR-RES ovarian
# T-47D breast = tested on: T-47D breast
# BT-549 breast = tested on: BT-549 breast
# MDA-MB-435 melanoma = tested on: MDA-MB-435 melanoma
# SW-620 colon = tested on: SW-620 colon
# MCF7 breast = tested on: MCF7 breast
# HCT-116 colon = tested on: HCT-116 colon
# HCC-2998 colon = tested on: HCC-2998 colon
# KM12 colon = tested on: KM12 colon
# HS 578T breast = tested on: HS 578T breast
Compound,growth (SR leukemia),growth (RPMI-8226 leukemia),growth (OVCAR-8 ovarian),growth (OVCAR-5 ovarian),growth (OVCAR-4 ovarian) [%],growth (SK-OV-3 ovarian) [%],growth (IGROV1 ovarian),growth (OVCAR-3 ovarian),growth (NCI/ADR-RES ovarian) [%],growth (T-47D breast) [%],growth (BT-549 breast),growth (MDA-MB-435 melanoma),growth (SW-620 colon),growth (MCF7 breast),growth (HCT-116 colon),growth (HCC-2998 colon),growth (KM12 colon),growth (HS 578T breast)
Cc1cc(C#Cc2ccc(C(C)(C)C)cc2)ccc1-n1c(/C=C/c2c(Cl)cccc2Cl)nc2ccccc2c1=O,88.1%,91.5%,115%,106%,134,106,103%,94.3%,103,82.5,105%,98%,85.5%,85.9%,89.2%,99.3%,98.6%,
CCn1c(=O)c(C(=O)NCCCO)c(O)c2ccccc21,105%,122%,103%,116%,100,115,108%,155%,111,,150%,106%,106%,95.2%,104%,139%,120%,92.1%
CC(=O)O[C@@H]1CC2C(C)(C)CCCC2(C)C2=C1C(=O)C(C(C)C)=CC2=O (stereo partly drawn),-0.431% (active),2.06% (active),-2.03% (active),-45.4% (active),13.4,17.2,7.5% (active),0.0354% (active),15.9,,-13% (active),-28.1% (active),-52.5% (active),3.73% (active),-24.4% (active),-60% (active),-48.7% (active),9.38% (active)
COc1cccc(N2CCN(c3ncnc4cc[nH]c34)CC2)c1,39.4%,35.4%,40.3%,104%,69.2,86.5,85.4%,70.9%,,20.4,42.9%,42.6%,90.6%,46.7%,35.8%,,71.8%,92.5%
COC(=O)C(Br)(C(=O)OC)C(Br)C(Br)C(Br)c1ccccc1 (stereo not drawn),47.6%,106%,73.1%,126%,83.6,102,39.1%,-37% (active),104,,108%,47.9%,-79% (active),18.3%,-92.6% (active),,89.9%,114%
O=C(c1ccccc1)c1cccc(C(Br)Br)c1,43.8%,84.4%,93.7%,125%,95.4,94,70.5%,97.5%,,88.4,99.4%,30.9%,66.3%,65.6%,65.9%,94%,75.2%,94.5%
COC1(OC)C2(Cl)CCC1(Cl)C(Cl)=C2Cl,98.6%,103%,94.6%,105%,103,104,106%,112%,,98.3,117%,99.9%,120%,98%,105%,103%,106%,99.9%
COc1cc2ncnc(Nc3ccc(S(=O)(=O)Nc4cc(C)on4)cc3)c2cc1OCCCN1CCN(c2ccc([N+](=O)[O-])cc2)CC1,114%,109%,104%,106%,111,99,108%,103%,106,,109%,103%,105%,106%,109%,111%,106%,101%
FC(F)(F)c1nn[nH]n1,104%,89.5%,105%,108%,111,107,118%,104%,,101,109%,101%,112%,97.3%,108%,98.1%,99.6%,111%
NC(=O)c1ccc[n+](Cc2ccccc2)c1,109%,89.9%,103%,96.2%,102,113,111%,107%,,106,118%,98.2%,102%,103%,99.9%,102%,102%,98.5%
COc1cc(C)c(Cl)cc1C1=NN(c2ccc(S(N)(=O)=O)cc2)C(/C=C/c2ccccc2)C1 (stereo not drawn),66.7%,35.8%,31.7%,104%,28.1,88.8,45.8%,51.7%,,17.5,107%,62.5%,43.9%,23.3%,11.5%,74.9%,34.8%,86.8%
CCN(CC)Cc1cc(Nc2ccnc3ccc(OC)cc23)ccc1O,7.65% (active),48.5%,28.4%,55%,55.3,73.6,23.8%,50.8%,35.8,,55.2%,47.6%,27.5%,22.9%,16.2%,32.8%,42.2%,77.2%
CCCCCCCC/C=C\CCCCCCCC(=O)OCCCCCC,105%,104%,100%,117%,113,99.3,108%,113%,,102,114%,101%,106%,105%,100%,107%,102%,105%
CC(C)CCSc1nc(-c2ccc(F)cc2)c(C#N)c(N2CCCCC2)n1,87.6%,91.2%,89.3%,102%,93.6,105,106%,105%,99.2,,91.4%,100%,95.6%,93.6%,88%,102%,94.5%,99.1%
CCCCCCCCCCCCCCCCCC(=O)OCCCCCCCCCCCCC,116%,95%,109%,113%,113,114,106%,114%,,98.4,133%,109%,117%,114%,111%,113%,105%,122%
ClC1(Cl)C2CCCCCCC21 (stereo not drawn),108%,106%,123%,116%,109,118,107%,120%,,,101%,104%,107%,98.5%,110%,114%,109%,91.8%
COc1cc(/C=C2\CN(C(=O)OC(C)(C)C)C/C(=C\c3ccc(O)c(OC)c3)C2=O)ccc1O,79.9%,71.8%,89.6%,107%,97.6,105,110%,98.6%,102,,85.4%,99.4%,99.9%,85.9%,68.6%,106%,99.1%,91.3%
CCOC(OCC)c1cnc2nc(NC(C)=O)[nH]c(=O)c2n1,99.9%,106%,102%,101%,107,106,101%,113%,,99.9,112%,105%,103%,96.4%,102%,107%,108%,102%
